Each structure is given as a SMILES string. Inconclusive results are not listed. A call without a number means that no potency is given here. The source made the active and inactive calls. Calls follow the shape of the dose curve; as a rule, active = well fitted inhibition curve with a large enough effect; inconclusive = small, poorly fitted or top-dose-only effect; inactive = flat fitted curve, though single readings scatter.
Potency is read from the fitted curve at half-maximal effect.

This assay can be described thus: P-glycoprotein substrates identified in KB-8-5-11 adenocarcinoma cell line, qHTS therapeutic library screen (AID 1346987). Also: nearly all actives have a fitted effect of over 65% in size. The settings on record: KB-8-5-11 (P-gp overexpressing) viability, CellTiter-Glo, 72 h; series mostly up to 44.5 µM. In outline: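 Human cervical adenocarcinoma KB-8-5-11 cells, selected in colchicine to over-express P-gp and assayed without it, were exposed for 72 h to titrated compounds. An ATP-based luminescent viability signal gave AC50.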
(In general: Quantitative high-throughput screening tests each substance at several concentrations.)
Turning to `C=CC(=O)Nc1cccc(Nc2nc(Nc3ccc(OCCOC)cc3)ncc2F)c1`, the Potency is 7.31 µM (active).
Take `C[C@H]1C[C@@H]2[C@H]([C@@H](O)C[C@@]3(C)[C@H]2CC[C@]3(O)C(=O)COC(=O)CCC(=O)O)[C@@]2(C)C=CC(=O)C=C12`: the Potency entry was “inactive”.
Next, `CCn1c(=O)c(-c2ccc(Cl)cc2Cl)cc2cnc(Nc3ccc(N4CCNCC4)c(F)c3)nc21`: 20.6 µM (active).
On to `C[C@H]1C[C@H]2[C@@H]3CCC4=CC(=O)C=C[C@]4(C)[C@@]3(F)[C@@H](O)C[C@]2(C)[C@@]1(O)C(=O)CCl`, for which the Potency entry was “inactive”.
Next, `Nc1nc(NC2CC2)cc(-c2cccc(Cl)c2Cl)n1`: 6.51 µM (active); `OC1(CN2CCC(COc3noc4cccc(O[C@@H]5CCOC5)c34)CC2)CCOCC1`: “inactive”; `N[C@@H](C(=O)N[C@H]1C(=O)N2C(C(=O)O)=C(Cl)CC[C@H]12)c1ccccc1`: “inactive”.
Take `COc1cc(C(=O)NCC2(N(C)C)CCCC2)cc(OC)c1OCc1ccccc1`: the Potency result was “inactive”.
For the compound `COc1cc(C(N)=O)nc(-c2ccccn2)c1O`, the Potency entry is “inactive”.
Next, `CS(=O)(=O)OCCCNCCCOS(C)(=O)=O`: “inactive”; `COc1ccc(NC(=O)c2ccc(-c3ccc(C(=N)N)cc3C)cc2)cc1N1CCN(C)CC1`: “inactive”.
Regarding `CCn1c2ccccc2c2cc(Nc3ccnc(NCCCN4CCOCC4)n3)ccc21`, the Potency was 20.6 µM (active).
With `CCN(CC)c1ccc(C(=C2C=CC(=[N+](CC)CC)C=C2)c2ccccc2)cc1` the figure was 4.61 µM (active); with `C=Cc1ccccc1`, “inactive”; with `CC(=O)OC1C(O)CC2(C)C(CCC3(C)C2CC=C2C4C5(CCC(CO[C@@H]6O[C@H](CO)[C@@H](O)[C@H](O)[C@H]6O)(OC5=O)C4(C)O)C(O)CC23C)C1(C)C` (stereo partly drawn), “inactive”.
With `COc1cc(N2CCC(O)CC2)ccc1Nc1nc(Nc2ccccc2S(=O)(=O)C(C)C)c2[nH]cnc2n1` the entry was “inactive”; with `O=C(c1ccc(OC(F)F)c(C#Cc2ccccn2)c1)N1Cc2cccnc2C1`, “inactive”.
Next, `Nc1nc(O)c(C2=C3C(=Nc4ccccc43)C(=O)NCC2)[nH]1`: “inactive”.
As for `Cc1cc(C(=O)Nc2cc(Oc3ccc4nc(NC(=O)C5CC5)cn4n3)ccc2C)n(C)n1`, the Potency is 9.2 µM (active).
Regarding `O=c1[nH]cnc2[nH]cc(CN3CCCCC3)c12`, the Potency entry is “inactive”.
Next, `OC(CN1CCCCC1)c1cc(-c2ccccc2)on1` (stereo not drawn): “inactive”; `CCCCOC(=O)C(=O)Nc1cccc(-c2nn[nH]n2)c1`: “inactive”; `Cc1nc(C(=O)N2CCC[C@H]2Cc2nnc(-c3ccccc3)o2)c(-c2ccccc2F)s1`: “inactive”.

The values are drawn from PubChem BioAssay (NCATS).
